# Assay results from PubChem BioAssay.
# The source made the active and inactive calls.
# Columns and labels:
# [1] = system: Plasmodium falciparum Sir2 (PF13_0152, Sir2A); assay: pfSir2 binders on small-molecule microarrays, primary screen, biochemical, small-molecule microarray, 635 nm fluorescence (AID 1098); conditions: small-molecule microarray binding, fluorescence 635 nm; higher = more signal;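 further: score merges spot fluorescence intensity with its signal-to-noise ratio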
# [2] = small-molecule microarray binders of probe aDKK1, primary screen, biochemical, biotinylated probe, 635/667 nm fluorescence (AID 1099); conditions: higher = more signal;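 further: score merges 667nm spot fluorescence with signal to noise across triplicate slides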
# [3] = small-molecule microarray binders of probe aCHRDL2, primary screen, biochemical, biotinylated probe, 635/667 nm fluorescence (AID 1100); conditions: higher = more signal
# [4] = splicing luciferase reporter signal modulators, primary screen, spliceosome inhibition project, cell-based, HEK293, splice +/- reporter (AID 1101); conditions: luminescence, 24 h, higher = more signal, called active from +8 up or from −8 down;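 further: HEK293 cells carrying a splicing-competent luciferase reporter gene; test concentration not given here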
# [5] = biological target: Fibroblast growth factor 10 (Homo sapiens) (UniProt O15520); assay: FGF10 binders on small-molecule microarrays, primary screen, biochemical, small-molecule microarray, 635 nm fluorescence (AID 1102); conditions: FGF10 binding, fluorescence 635 nm, higher = more signal
# Sequence of Fibroblast growth factor 10 (Homo sapiens) (O15520 whole entry, looked up): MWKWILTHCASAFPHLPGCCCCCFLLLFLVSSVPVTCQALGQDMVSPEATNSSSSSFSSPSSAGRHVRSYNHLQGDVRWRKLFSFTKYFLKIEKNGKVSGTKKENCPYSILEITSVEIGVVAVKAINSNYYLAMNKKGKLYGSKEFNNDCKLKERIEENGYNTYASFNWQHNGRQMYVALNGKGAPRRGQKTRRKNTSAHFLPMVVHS
# [6] = system: glycogen synthase kinase-3 (GSK3A per assay name; protocol says GSK3B); assay: GSK3 binders on small-molecule microarrays, primary screen, biochemical, small-molecule microarray, 635 nm fluorescence, GSK3A (AID 1103); conditions: small-molecule microarray binding, fluorescence 635 nm; higher = more signal; further: the record names both GSK3A and GSK3B
# [7] = biological target: Epidermal growth factor receptor (Homo sapiens) (UniProt P00533); assay: EGFR binders on small-molecule microarrays, primary screen, biochemical, small-molecule microarray, 635 nm fluorescence (AID 1104); conditions: EGFR binding, higher = more signal;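 further: score merges 667 nm emission intensity with spot signal to noise over triplicate slides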
# Sequence of Epidermal growth factor receptor (Homo sapiens) (P00533 whole entry, looked up): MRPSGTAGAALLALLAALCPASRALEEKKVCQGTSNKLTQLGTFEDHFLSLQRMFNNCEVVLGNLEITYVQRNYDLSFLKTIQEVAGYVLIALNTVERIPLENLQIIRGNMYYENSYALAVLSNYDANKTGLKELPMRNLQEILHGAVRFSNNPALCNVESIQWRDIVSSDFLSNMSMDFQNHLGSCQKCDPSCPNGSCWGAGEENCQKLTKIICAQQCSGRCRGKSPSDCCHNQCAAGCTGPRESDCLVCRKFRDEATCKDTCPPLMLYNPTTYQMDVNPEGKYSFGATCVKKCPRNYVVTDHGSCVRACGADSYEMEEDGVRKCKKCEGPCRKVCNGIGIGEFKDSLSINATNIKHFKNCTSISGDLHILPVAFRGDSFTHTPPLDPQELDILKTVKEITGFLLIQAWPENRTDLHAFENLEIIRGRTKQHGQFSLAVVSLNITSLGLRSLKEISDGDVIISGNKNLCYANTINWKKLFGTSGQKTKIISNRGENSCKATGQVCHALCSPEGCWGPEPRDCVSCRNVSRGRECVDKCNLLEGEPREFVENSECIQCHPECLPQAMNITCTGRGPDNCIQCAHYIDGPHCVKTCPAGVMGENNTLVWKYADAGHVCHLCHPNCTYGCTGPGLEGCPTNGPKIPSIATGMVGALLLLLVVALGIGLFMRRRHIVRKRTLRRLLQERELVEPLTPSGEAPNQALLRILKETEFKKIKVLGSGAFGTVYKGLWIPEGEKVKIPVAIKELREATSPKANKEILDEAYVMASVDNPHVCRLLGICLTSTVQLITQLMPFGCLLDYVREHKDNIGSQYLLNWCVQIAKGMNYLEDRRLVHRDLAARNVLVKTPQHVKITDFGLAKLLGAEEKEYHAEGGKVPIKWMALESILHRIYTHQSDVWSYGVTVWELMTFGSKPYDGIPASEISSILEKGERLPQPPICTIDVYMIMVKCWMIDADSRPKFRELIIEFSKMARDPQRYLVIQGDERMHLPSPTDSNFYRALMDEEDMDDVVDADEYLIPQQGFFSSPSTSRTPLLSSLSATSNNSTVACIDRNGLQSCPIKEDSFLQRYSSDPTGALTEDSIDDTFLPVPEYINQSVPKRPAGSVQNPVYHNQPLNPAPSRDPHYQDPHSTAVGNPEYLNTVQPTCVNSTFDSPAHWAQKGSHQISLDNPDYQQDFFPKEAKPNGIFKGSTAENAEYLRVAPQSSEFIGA
# [8] = biological target: Follistatin-related protein 3 (Homo sapiens) (UniProt O95633); assay: FSTL3 binders on small-molecule microarrays, primary screen, biochemical, small-molecule microarray, 635 nm fluorescence (AID 1105); conditions: FSTL3 binding, higher = more signal;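 further: score merges emission near 667 nm and signal to noise per printed spot across three slides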
# Sequence of Follistatin-related protein 3 (Homo sapiens) (O95633 whole entry, looked up): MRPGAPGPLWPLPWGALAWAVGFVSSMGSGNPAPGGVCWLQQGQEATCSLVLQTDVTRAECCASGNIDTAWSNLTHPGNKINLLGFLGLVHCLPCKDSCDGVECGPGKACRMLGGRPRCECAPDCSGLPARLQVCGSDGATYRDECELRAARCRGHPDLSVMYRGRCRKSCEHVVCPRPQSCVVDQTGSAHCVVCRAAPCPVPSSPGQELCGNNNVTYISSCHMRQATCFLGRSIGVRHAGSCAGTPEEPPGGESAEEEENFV
# [9] = biological target: Dickkopf-related protein 1 (Homo sapiens) (UniProt O94907); assay: DKK1 binders on small-molecule microarrays, primary screen, biochemical, small-molecule microarray, 635 nm fluorescence scan (AID 1106); conditions: DKK1 binding, higher = more signal;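 further: score merges emission near 667 nm with signal to noise over three replicate slides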
# Sequence of Dickkopf-related protein 1 (Homo sapiens) (O94907 whole entry, looked up): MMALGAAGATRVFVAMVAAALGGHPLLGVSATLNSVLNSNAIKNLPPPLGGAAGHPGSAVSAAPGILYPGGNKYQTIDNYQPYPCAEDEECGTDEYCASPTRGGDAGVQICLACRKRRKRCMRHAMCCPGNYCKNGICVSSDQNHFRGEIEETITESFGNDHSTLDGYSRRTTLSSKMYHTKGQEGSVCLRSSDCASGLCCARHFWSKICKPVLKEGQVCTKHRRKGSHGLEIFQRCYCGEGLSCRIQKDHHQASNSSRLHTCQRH
# [10] = system: Inhibin beta A chain (activin A); assay: INHBA (activin A) binders on microarrays, primary screen, biochemical, small-molecule microarray, 635 nm fluorescence scan (AID 1107); conditions: small-molecule microarray binding, higher = more signal;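 further: mouse activin A protein probed at 4.33 µg/mL on printed slides; score merges bound-protein fluorescence near 667 nm with spot signal-to-noise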
# [11] = system: Human papillomavirus type 1a protein E7 (residues 44-93); assay: HPV1a E7 fragment binders on microarrays, primary screen, biochemical, small-molecule microarray, residues 44-93, 635 nm fluorescence (AID 1108); conditions: small-molecule microarray binding, fluorescence 635 nm; higher = more signal;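 further: E7 fragment applied at 1 µg/mL in TBST for 1 h at 4 C; score combines spot fluorescence with its signal to noise ratio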
# [12] = modulators of HCV replicon luciferase signal, primary screen, HCV replication inhibitor project, Huh7 cells, luciferase reporter (AID 1109); conditions: 48 h, higher = more signal;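 further: huh7 hepatoma cells harbouring a luciferase neomycin HCV replicon reporter; luciferase luminescence as measure of HCV replicon replication; test concentration not given here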
# [13] = biological target: Left-right determination factor 2 (Homo sapiens) (UniProt O00292); assay: LEFTY2 binders on small-molecule microarrays, primary screen, biochemical, small-molecule microarray, 635 nm fluorescence scan (AID 1110); conditions: LEFTY2 binding, higher = more signal
# Sequence of Left-right determination factor 2 (Homo sapiens) (O00292 whole entry, looked up): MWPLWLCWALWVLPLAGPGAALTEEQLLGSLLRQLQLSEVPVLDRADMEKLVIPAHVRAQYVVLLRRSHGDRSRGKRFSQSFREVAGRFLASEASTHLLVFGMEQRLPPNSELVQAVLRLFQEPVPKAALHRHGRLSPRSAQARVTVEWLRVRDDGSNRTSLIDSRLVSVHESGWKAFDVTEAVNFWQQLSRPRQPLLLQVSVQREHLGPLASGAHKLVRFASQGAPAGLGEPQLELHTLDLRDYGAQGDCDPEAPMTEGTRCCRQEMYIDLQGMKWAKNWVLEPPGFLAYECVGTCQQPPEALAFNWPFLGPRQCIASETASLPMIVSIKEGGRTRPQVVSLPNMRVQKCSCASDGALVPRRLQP
# [14] = biological target: Calmodulin-1 (Homo sapiens) (UniProt P0DP23); assay: CALM1 binders on microarrays, EGTA buffer, profiling panel, biochemical, small-molecule microarray, Cy5-labelled CALM1 (AID 1111); conditions: Cy5-CALM1 binding fluorescence, higher = more signal;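 further: labelled calmodulin applied in Tris saline Tween buffer holding calcium plus EGTA and DTT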
# [15] = biological target: Calmodulin-1 (Homo sapiens) (UniProt P0DP23); assay: calcium-bound CALM1 binders on microarrays, profiling panel, artefact control for SMM control-protein annotation, biochemical, small-molecule microarray, Cy5-labelled CALM1, plus calcium (AID 1112); conditions: Cy5-CALM1 binding fluorescence, higher = more signal;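 further: score merges spot fluorescence with signal to noise from triplicate slides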
# [16] = small-molecule microarray binders of probe aWnt5a, primary screen, biochemical, biotinylated probe, 635/667 nm fluorescence (AID 1113); conditions: higher = more signal;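 further: score merges 667 nm fluorescence intensity with signal-to-noise per printed feature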
# [17] = small-molecule microarray binders of probe aShh, primary screen, biochemical, biotinylated probe, 635/667 nm fluorescence (AID 1114); conditions: higher = more signal;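 further: probe is biotin-labelled aShh protein from a stem cell growth factor screen; measures binding of labelled protein to compounds printed on the slide; score merges feature fluorescence at 667 nm with signal-to-noise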
# [18] = small-molecule microarray binders of probe aNog, primary screen, biochemical, biotinylated probe, 635/667 nm fluorescence (AID 1115); conditions: higher = more signal;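 further: probe is biotinylated aNog protein used at 0.15 µg/mL for 1 h at 4 C; z-score combines 667 nm fluorescence of each spot with its signal to noise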
# [19] = biological target: Torsin-1A-interacting protein 1 (Homo sapiens) (UniProt Q5JTV8); assay: LAP1 binders from COS7 cell lysate, primary screen, small-molecule microarray, 635/667 nm fluorescence (AID 1116); conditions: COS7-hLAP1 lysate binding, 635 nm fluorescence, higher = more signal
# Sequence of Torsin-1A-interacting protein 1 (Homo sapiens) (Q5JTV8 whole entry, looked up): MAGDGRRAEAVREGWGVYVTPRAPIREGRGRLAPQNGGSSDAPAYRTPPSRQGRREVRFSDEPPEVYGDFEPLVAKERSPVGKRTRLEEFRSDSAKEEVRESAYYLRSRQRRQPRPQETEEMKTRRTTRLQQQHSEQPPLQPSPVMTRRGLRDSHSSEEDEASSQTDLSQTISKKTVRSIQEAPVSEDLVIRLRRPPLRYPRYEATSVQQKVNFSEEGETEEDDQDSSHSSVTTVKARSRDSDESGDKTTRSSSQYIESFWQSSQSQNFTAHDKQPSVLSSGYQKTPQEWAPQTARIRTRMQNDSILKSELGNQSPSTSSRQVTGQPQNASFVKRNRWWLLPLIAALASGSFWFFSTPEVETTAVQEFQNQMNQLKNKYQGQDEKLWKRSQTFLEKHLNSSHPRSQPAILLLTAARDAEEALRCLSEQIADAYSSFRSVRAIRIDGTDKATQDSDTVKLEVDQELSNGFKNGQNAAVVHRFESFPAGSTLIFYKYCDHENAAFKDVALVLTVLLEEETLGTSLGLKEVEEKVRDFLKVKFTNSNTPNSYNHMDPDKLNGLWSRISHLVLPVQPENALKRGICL
# [20] = biological target: Alpha-bungarotoxin (Bungarus multicinctus) (UniProt P60615); assay: alpha-bungarotoxin binders on microarray, profiling panel, artefact control for SMM control protein annotation, biochemical, small-molecule microarray, Alexa647 label, 635/667 nm fluorescence (AID 1117); conditions: alpha-BTX-A647 binding fluorescence, higher = more signal
# Sequence of Alpha-bungarotoxin (Bungarus multicinctus) (P60615 whole entry, looked up): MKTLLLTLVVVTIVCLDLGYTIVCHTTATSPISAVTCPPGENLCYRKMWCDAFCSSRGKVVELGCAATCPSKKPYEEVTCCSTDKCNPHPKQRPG
Compound,composite z-score [1],composite z-score [2],composite z-score [3],z-score [4],composite z-score [5],composite z-score [6],composite z-score [7],composite z-score [8],composite z-score [9],composite z-score [10],composite z-score [11],z-score [12],composite z-score [13],composite z-score [14],composite z-score [15],composite z-score [16],composite z-score [17],composite z-score [18],composite z-score [19],composite z-score [20]
C[C@]1(C(=O)NC2CC2)c2ccccc2C(=O)N(Cc2cc(F)cc(C(F)(F)F)c2)[C@H]1c1ccc(CO)cc1,0.938,-0.554,0.87,-0.224 (inactive),-0.698,-1.08,-1.16,-0.801,-1.46,-0.672,1.49,-0.782,-1.59,-0.448,0.0045,-0.187,-0.469,-0.658,-0.65,-0.442
C=C(C(=O)CC[C@H](OC(=O)c1ccccc1-c1ccccc1C(=O)O)c1ccc(OCCO)cc1)C(C)C,1.26,0.157,0.0371,-0.47 (inactive),1.04,0.114,-0.242,0.0428,0.339,0.548,1.38,-1.26,0.0164,0.275,-0.37,0.204,0.0639,1.14,0.735,0.971
COC(=O)C1=CC(c2ccc(CO)cc2)=CC(C2CC2)N(Cc2cc3c(cc2Br)OCO3)C=C1C(=O)OC (stereo not given),1.66,0.706,0.844,1.17 (inactive),1.18,1.29,0.737,0.89,0.157,0.836,1.32,-1.41,0.568,2.06,0.631,0.0251,0.254,0.564,2.15,2.47
COCCOC(=O)N1C(=O)[C@@]2(c3cc(C#CCNC(N)=O)ccc31)[C@H](C(N)=O)[C@H]1C(=O)O[C@H](c3ccccc3)[C@H](c3ccccc3)N1[C@@H]2c1ccc(O)cc1,0.92,0.554,0.614,0.359 (inactive),0.149,-0.575,-0.278,-0.239,0.0656,0.676,-0.109,0.494,-0.0417,0.062,0.662,-0.0384,0.288,-0.0245,0.0743,-0.285
CN1C(=O)C2C=CC(C(O)c3ccc(I)cc3)N(N(c3ccccc3)c3ccccc3)C2C1=O (stereo not given),0.727,-0.0078,0.914,1.19 (inactive),-0.841,-0.487,-0.882,-0.309,-0.421,1.32,-0.802,-1.55,-0.953,0.95,-0.0638,-0.0735,0.0469,0.878,-0.119,0.98
COCCOC(=O)N1C(=O)[C@@]2(c3cc(C#CCNC(N)=O)ccc31)[C@H](C(=O)N1CCN(c3ncccn3)CC1)[C@H]1C(=O)O[C@H](c3ccccc3)[C@H](c3ccccc3)N1[C@@H]2c1ccc(O)cc1,0.505,-0.326,-0.47,-0.428 (inactive),-0.735,-0.438,-1.14,-0.997,-1.92,-0.853,-0.381,0.894,-1.67,-0.777,-0.686,-0.408,-0.461,-0.294,-0.92,0.165
CC1C2C(CCCO)=CC(C3C(=O)N(C)C(=O)C23)N1Cc1cccc(OC(F)(F)F)c1 (stereo not given),1.47,0.784,0.44,-1.06 (inactive),0.684,1.3,0.0422,0.231,-0.124,0.527,1.47,-0.75,0.101,1.65,0.841,0.0317,0.522,1.64,1.62,1.42
COCCOC(=O)N1C(=O)[C@@]2(c3cc(C#CC4(O)CCCCCC4)ccc31)[C@H](C(N)=O)[C@H]1C(=O)O[C@H](c3ccccc3)[C@H](c3ccccc3)N1[C@@H]2c1ccc(OCCO)cc1,0.804,0.527,0.668,-0.0691 (inactive),0.99,1.28,0.484,0.974,0.338,0.725,0.688,-2.61,0.73,1.49,0.527,-0.0364,0.407,0.176,0.883,1.61
COC(=O)[C@@]1(Cc2ccc(F)cc2)[C@H]2c3cc(C(=O)N(C)C)n(Cc4ccc(C(F)(F)F)nc4)c3C[C@H]2CN1C(=O)c1ccccc1,1.12,-0.154,-0.252,-0.622 (inactive),0.776,1.36,0.389,1.42,0.638,0.876,1.38,-2.42,0.22,2.27,0.789,0.15,0.25,-0.235,0.0971,0.922
COCCOC(=O)N1C(=O)[C@@]2(c3cc(C#CCNC(N)=O)ccc31)[C@H](C(=O)Nc1nc3ccccc3s1)[C@H]1C(=O)O[C@H](c3ccccc3)[C@H](c3ccccc3)N1[C@@H]2c1ccc(O)cc1,0.576,0.406,0.774,1.05 (inactive),0.777,1.06,0.195,0.783,0.393,0.719,1.2,-1.21,0.23,0.68,0.575,-0.124,0.0483,-0.314,0.618,1.6
O=C1OCCC/C=C\[C@H]2OC34C=CCN(Cc5ccccc5)C(=O)[C@H]3N(CCO)C(=O)[C@@H]4C12 (stereo not given in full),1.76,-0.214,0.222,-1.25 (inactive),0.049,0.124,-0.71,-0.579,-0.461,0.765,-0.574,0.0684,0.518,-0.251,0.774,-0.169,-0.0709,-0.33,-0.447,-1.06
